Compounds with a hit are over-represented: about 3.5% of the library has one in this group of screens.
MITF primary – MITF inhibitors, primary screen, biochemical, AlphaScreen, human; Microphthalmia-associated transcription factor (Homo sapiens), O75030; AlphaScreen MITF homodimerization, bead proximity signal; inhibition, % at 2.6 µM; actives 0.91% (n = 650,000); AID 1259374, 2018; in the data active means inhibition above about 50%;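 further: 0% = vehicle wells with protein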
GPR151 activ – activators of human GPR151, primary screen, cell-based, PathHunter beta-arrestin, luminescence. G-protein coupled receptor 151 (Homo sapiens), Q8TDV0. AID 1508602, 2020. PathHunter beta-arrestin GPR151 cells. activation, % at 11.2 µM. actives 1% (n = 650,000); in the data active means activation above about 4.9%;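 further: 0% = median of compound wells and 100% = cells with positive control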
FBW7 activator – FBW7 E3 ligase activators, primary screen, biochemical, AlphaScreen, human; F-box/WD repeat-containing protein 7 (Homo sapiens), Q969H0; AlphaScreen FBW7–phospho-cyclin E peptide binding, activator screen; normalized activity (activation), % at 26.1 µM; actives 0.13% (n = 650,000); in the data active means normalized activity above about 1.9%;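 further: purified mutant Fbw7 with reduced substrate affinity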
Target sequence (Q969H0 whole entry, looked up): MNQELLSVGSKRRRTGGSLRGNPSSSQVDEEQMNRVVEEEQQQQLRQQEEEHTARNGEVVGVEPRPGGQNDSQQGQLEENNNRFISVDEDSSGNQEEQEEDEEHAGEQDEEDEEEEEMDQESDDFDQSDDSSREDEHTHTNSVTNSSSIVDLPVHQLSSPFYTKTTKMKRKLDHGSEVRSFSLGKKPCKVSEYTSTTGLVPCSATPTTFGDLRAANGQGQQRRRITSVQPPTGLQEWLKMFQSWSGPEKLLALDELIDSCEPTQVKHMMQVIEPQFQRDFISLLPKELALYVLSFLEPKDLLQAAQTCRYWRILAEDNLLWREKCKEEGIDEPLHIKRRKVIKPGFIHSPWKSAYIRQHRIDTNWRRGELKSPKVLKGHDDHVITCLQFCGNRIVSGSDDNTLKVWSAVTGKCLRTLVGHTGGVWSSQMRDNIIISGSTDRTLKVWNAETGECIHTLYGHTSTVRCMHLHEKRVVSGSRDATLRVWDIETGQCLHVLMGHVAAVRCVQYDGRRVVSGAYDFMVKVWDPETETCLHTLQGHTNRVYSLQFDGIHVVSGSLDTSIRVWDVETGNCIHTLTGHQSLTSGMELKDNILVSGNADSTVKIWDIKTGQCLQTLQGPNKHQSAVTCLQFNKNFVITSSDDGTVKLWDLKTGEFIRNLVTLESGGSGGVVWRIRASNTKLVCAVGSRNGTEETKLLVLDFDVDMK
TEAD-YAP block – TEAD-YAP interaction inhibition, primary screen, TEAD-YAP interaction inhibitor project, luminescence, HEK-TIYL cells. TEAD-Gal4/YAP UAS-luciferase luminescence. actives 1.4% (n = 640,000). inhibition, % at 9.12 µM. AID 1259422, 2018; in the data active means inhibition above about 32%;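 further: 0% = median of test compound wells and 100% = reference inhibitor wells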
Numbers without * were called inactive.

SMILES	MITF primary	GPR151 activ	FBW7 activator	TEAD-YAP block
COc1cccc(-c2cnn3c(N4CCCCC4CCO)ccnc23)c1 (configuration not stated)	-4	1	0	14
COc1ccccc1/C=N/NC(=O)COc1ccccc1[N+](=O)[O-]	12	2	1	-1
Cc1ncc2c(NCCc3ccccc3)nc3ccccc3n12	3	-2	0	-14
OCC1CCCCN1c1nc(-c2cccs2)nc2ccccc12 (configuration not stated)	0	1	0	74*
CCCNc1ccnc2c(-c3ccc(N)cc3)cnn12	4	-1	1	76*
Cc1ccc(/C=C2\SC(=S)N(/N=C/c3ccc(C)o3)C2=O)o1	54*	0	-1	7
Nc1sc2ccccc2[n+]1CC(=O)c1ccccc1	25	-9	2.4*	75*
Cc1ccc(S(=O)(=O)Nc2cccc(C(=O)NCc3cccnc3)c2)cc1	17	0	0	58*
O=C(Cc1ccccc1)NC(c1ccccc1)c1ccc2cccnc2c1O (configuration not stated)	28	-1	-2	58*
Cc1ccc(/C=C/C(=O)c2ccc(N3CCOCC3)cc2)s1	-1	0	0	49*
COc1ccc(-n2nnnc2C2(Nc3cccc(Cl)c3)CCCCC2)cc1	-5	1	0	48*
Cc1ccc(-c2c[n+]3ccccc3n2-c2ccccc2)cc1	-9	1	0	80*
COC(=O)c1ccc(C)c(NS(=O)(=O)c2ccc(OC)cc2)c1	5	-1	0	66*
Nc1ncc(N=Nc2cc(C(=O)O)cc(C(=O)O)c2)s1	61*	0	0	12
CC1CCCN(C(=O)c2ccc3c(=O)n(CCC4=CCCCC4)c(=S)[nH]c3c2)C1 (configuration not stated)	-6	-1	0	-16
O=C1CCCN1CCCNc1nc(NC2CCN(Cc3ccccc3)CC2)nc2c1ncn2CCN1CCCC1=O	-2	1	0	2
O=C(COc1ccc(Cl)cc1)NCCSc1ccccn1	0	1	2.6*	-13
CCCNC(=O)Cn1cnc2sc(C(=O)Nc3ccc(OC)c(OC)c3)c(C)c2c1=O	7	0	0	0
COc1ccc(/C(C)=N/NC(=O)c2ccccc2)cc1OC	-5	1	0	-52
Cc1ccc(S(=O)(=O)N2CCCCC2CCNC(=O)C(=O)NCCc2ccco2)cc1 (configuration not stated)	5	0	0	47*
CN1CCN(CC(=O)c2cccs2)CC1	34	-1	0	-4
O=C(COc1ccccc1)Nc1ncc(Cc2cc(Cl)ccc2Cl)s1	11	0	0	10
CC(C)C1Nc2c(C(=O)O)cccc2C2C=CCC21 (configuration not stated)	17	-1	0	1
CC(C)(C)c1ccc(Oc2coc3cc(O)ccc3c2=O)cc1	18	0	1	64*
CCOC(=O)C1=C(C)NC2=C(C(=O)CC(c3ccc(OC)c(OC)c3)C2)C1c1cccc([N+](=O)[O-])c1 (configuration not stated)	-1	-1	0	5
SMILES	MITF primary	GPR151 activ	FBW7 activator	TEAD-YAP block
COc1cc(C(=S)N2CCCCC2)ccc1OCc1ccccc1	-1	0	-1	-25
COc1cccc(Cn2c(NCCO)nc3c2c(=O)n(C)c(=O)n3C)c1	10	0	0	39*
c1ccc(-n2ncc3c(Nc4cccc5c4CCCC5)ncnc32)cc1	5	4	0	-1
N#CC1=C(N)Oc2cc(O)ccc2C1c1cccc2ccccc12 (configuration not stated)	9	0	0	0
CCCN(CCC)C1=CC(=[N+]2CCCC2)CC(C)(C)C1	-10	1	0	69*
O=C(N/C(=C/c1cccc([N+](=O)[O-])c1)C(=O)N1CCCCCC1)c1ccco1	7	3	1	-5
CC(=O)Nc1cccc(-c2cccc3cnc(Nc4ccc(-n5cnc(C)n5)cc4)nc23)c1	21	-1	0	57*
COc1ccc(-c2cc3nc(C)c(CCC(=O)O)c(C)n3n2)c(OC)c1	-8	2	0	39*

Screens (PubChem BioAssay)
